Source: PubChem BioAssay
HTR5A ag ctr: counter-screen for OPRM1-OPRD1 agonists: human HTR5A agonism | P47898 | HTR5A agonist assay, luminescence, cell-based | activation, % at 9.3 µM | 340,000 tested, 0.61% active | AID 504692; in the data active = activation mostly above about 9.5%, no sharp cut-off; inactive = mostly below about 7.6%;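 note: 0% = cells with vehicle only and 100% = reference agonist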
Target sequence (P47898 whole entry, looked up): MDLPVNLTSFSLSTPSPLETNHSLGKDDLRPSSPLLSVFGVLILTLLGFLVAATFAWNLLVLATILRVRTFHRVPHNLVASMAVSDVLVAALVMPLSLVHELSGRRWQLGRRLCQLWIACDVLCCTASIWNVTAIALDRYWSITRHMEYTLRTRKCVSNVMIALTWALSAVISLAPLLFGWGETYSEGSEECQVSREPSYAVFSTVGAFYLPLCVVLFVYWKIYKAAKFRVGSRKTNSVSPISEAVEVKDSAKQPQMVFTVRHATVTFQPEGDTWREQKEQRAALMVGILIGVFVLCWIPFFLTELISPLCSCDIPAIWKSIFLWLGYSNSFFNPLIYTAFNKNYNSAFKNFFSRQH
MOR-DOR inv ag: mu-delta opioid heterodimer inverse agonism. cell-based MOR-DOR heterodimer luminescence. inhibition, % at 9.3 µM. 340,000 tested, 0.21% active. AID 504357; in the data active = inhibition above about 22%, passing the limit was not always enough;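 note: 0% = cells with DMSO and 100% = wells without cells with DMSO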
HTR5A inv ctr: counter-screen for OPRM1-OPRD1 inverse agonists: human HTR5A inverse agonism; 340,000 tested, 0.083% active; HTR5A cell line, luminescence; AID 504634; inhibition, % at 9.3 µM; P47898; in the data active = inhibition mostly above about 23%, no sharp cut-off; inactive = mostly below about 18%;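 note: 0% = cells with DMSO and 100% = no-cell wells with DMSO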
OPRM1-OPRD1 ag: OPRM1-OPRD1 heterodimerization agonism; P35372+P41143; cells, luminescence; activation, % at 9.3 µM; 340,000 tested, 0.3% active; AID 504326; in the data active = activation above about 18%;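 note: 0% = vehicle-treated cells and 100% = reference agonist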
* hit, by the source's call. A selection: hits, their analogues and other compounds. The true share with any hit is near 1.1%.

SMILES | HTR5A ag ctr | MOR-DOR inv ag | HTR5A inv ctr | OPRM1-OPRD1 ag
CC1CCC(NC(=O)CCS(=O)(=O)c2ccc3c(c2)CCN3C(=O)C2CC2)CC1 (stereo not given) | 10* | 13 | -17 | -3
CC(=O)c1ccc(NC(=O)CNCC(c2ccccc2)N(C)C)cc1 (stereo not given) | -3 | -5 | -6 | 1
Cc1cc(C(=O)CC#N)c(C)n1-c1ccc(OC(F)F)cc1 | -2 | 17 | -21 | -3
O=C(CSc1ncn[nH]1)Nc1ccc(Cl)c(Cl)c1 | 8.7* | 16 | 6 | -3
CCn1nc(NC(=O)c2cccnc2)c2cc3cccc(C)c3nc21 | 18* | -65 | -66 | 12
COc1cccc(OCC(=O)N2CCCc3ccccc32)c1 | 10* | 5 | -28 | -1
CC(=O)N1CCN(CC(=O)Nc2cc(S(=O)(=O)N3CCOCC3)ccc2C)CC1 | -2 | 10 | 3 | -2
O=C(c1cc2ccccc2o1)N1CCN(Cc2ccc3c(c2)OCO3)CC1 | 11* | 9 | -11 | -3
COc1ccc(-c2cn3c(C)c(C(=O)Nc4ccncc4)sc3n2)cc1 | 3 | -6 | -24 | 1
N/C(=N\OC(=O)/C=C/c1ccccc1Cl)c1ccccn1 | 0 | -3 | 4 | 1
Cn1c2ccccc2c(=O)c2ccc(NCCc3cccs3)cc21 | 14* | -35 | -19 | 6
Cc1ccc(-c2csc(NC(=O)CSc3nnc4c(n3)[nH]c3ccccc34)n2)cc1 | 13* | -28 | -49 | 5
CCN(CC)CCN(C(=O)CCS(=O)(=O)c1ccccc1)c1nc2cc(C)cc(C)c2s1 | 0 | 0 | 3 | 0
CSCCC(NS(=O)(=O)c1ccccc1F)C(=O)NCCCn1nc(C)cc1C (stereo not given) | 1 | 11 | 22 | -2
Clc1ccccc1/C=N/NC1=Nc2cccc3cccc1c23 | 12* | -77 | -15 | 11
CCOC(=O)C(=CNc1cc(C)nn1-c1ccc(Cl)cc1)C(=O)OCC | 10* | -42 | -36 | 8
Cc1sc2ncnc(SCC(=O)NC(=O)c3cccn3C)c2c1C | 1 | -24 | -3 | 5
CC(=O)NC1CC2CCCC(C1)N2Cc1ccc(C)cc1 (stereo not given) | 14* | 12 | -3 | -2
Cc1ccc2cc(NC(=O)c3ccccc3)ccc2n1 | 9.4* | 0 | -34 | 0
CCn1cc(C(=O)NC(=S)Nc2ccccc2Br)cn1 | -4 | -2 | 10 | 1
CC(C)(C)C(=O)CN1C(=O)NC2(CCCc3ccccc32)C1=O (stereo not given) | -1 | 16 | 4 | -3
Cc1c([N+](=O)[O-])cc(C(=O)Nc2ccc3ncccc3c2)cc1[N+](=O)[O-] | 9.5* | -40 | -36 | 8
O=C(CN1CCN(c2ccccc2O)CC1)Nc1cc([N+](=O)[O-])ccc1Cl | 2 | -14 | 8 | 3
Cc1cccc(NC(=O)CN2CCOCC2)c1C | 9.8* | -2 | -36 | 0
COc1ccc(NC(=O)CS(=O)CC(=O)Nc2ccc(-n3cnnn3)c(C)c2)cc1 (stereo not given) | -1 | 9 | 2 | -2
SMILES | HTR5A ag ctr | MOR-DOR inv ag | HTR5A inv ctr | OPRM1-OPRD1 ag
CC(=O)Nc1ccc(S(=O)(=O)NC2(C(F)(F)F)NC(=O)N(C3CCCCC3)C2=O)cc1 (stereo not given) | 10* | -2 | 12 | 0
O=S(=O)(c1ccc2c(c1)C(=NO)c1cc(S(=O)(=O)N3CCCCC3)ccc1-2)N1CCCCC1 | -1 | -48 | -18 | 8
Oc1c(Cl)cc(Cl)c2cccnc12 | -9 | -40 | 24 | 8
COC(=O)COc1coc(CN2CCN(c3cccc(Cl)c3)CC2)cc1=O | 2 | 3 | 1 | -1
Cc1ccc(NC(=S)NCCc2ccccc2)c(C)c1 | 3 | 10 | 4 | -2
COc1cc(/C=N/NC(=O)NC23CC4CC(CC(C4)C2)C3)ccc1OCC(N)=O | 2 | -13 | -7 | 3
Cc1ccc(NC(=S)NCCO)c(C)c1 | 12* | 10 | 14 | -2
COC(=O)c1nc2nc(C)cc(C(F)(F)F)n2n1 | 3 | -6 | -7 | 1
CN(CCNC(=O)C1CCN(c2ncnc3c2nc2n3CCCCC2)CC1)Cc1ccccc1 | 11* | -1 | -17 | 0
Cc1ccc(/C=N\NC(=O)c2cc(OCC(F)(F)F)ccc2OCC(F)(F)F)cc1 | 15* | -128 | -48 | 28*
O=C(Nc1nc(-c2cccc3ccccc23)cs1)c1cnccn1 | 10* | 5 | -26 | -1
COC(=O)c1cc(S(=O)(=O)N2CCC(C)CC2)ccc1F | 9.7* | 3 | 5 | 0
O=C(O)c1ccc(N/N=C/c2ccc(-c3ccccc3)cc2)cc1 | 13* | 7 | -10 | -1
COc1ccc(C(C(=O)NC2CCCCC2)N(C(=O)CCl)c2ccc(OC)cc2)cc1 (stereo not given) | 50* | -349 | -112 | 65*
COc1ccc(/C(C)=N/Nc2nncc3ccccc23)cc1 | 1 | -1 | -4 | 0
COc1c(Cl)cc(Cl)cc1/C=N/NC(=O)c1nnn(-c2nonc2N)c1CN1CCC(C)CC1 | 11* | -12 | -19 | 2
CCN(CC)CCN(C(=O)CCS(=O)(=O)c1ccccc1)c1nc2c(C)cc(C)cc2s1 | 13* | -32 | -29 | 5
CCN(CC)S(=O)(=O)c1ccc(NC(=O)COc2c(OC)cccc2OC)cc1 | 13* | 2 | 3 | 0
Cc1ccc(C(=O)Cc2cc3ccccc3oc2=O)c(C)c1 | 2 | -5 | -9 | 1
COC(=O)c1nc2nc(-c3cccs3)cc(C(F)(F)F)n2n1 | 11* | 2 | -30 | 0
Cc1sc2c(c1C)C(O)=C(C(=O)Nc1ccccc1)S(=O)(=O)N2C | 2 | 12 | 5 | -2
Cc1ccc(OC(=O)c2cccc([N+](=O)[O-])c2)c(-n2nc3ccccc3n2)c1 | -2 | 15 | 6 | -2
Cc1cccc(NC(=O)c2cc(-c3cccnc3)nc3c(C)cccc23)n1 | 11* | -45 | -9 | 8
CNC(=S)NNc1nncc2ccccc12 | 12* | 11 | -30 | -2
CN(C)C(CNC(=O)c1ccc(S(=O)(=O)Nc2ccccc2F)cc1)c1ccccc1 (stereo not given) | -1 | 14 | 16 | -3
SMILES | HTR5A ag ctr | MOR-DOR inv ag | HTR5A inv ctr | OPRM1-OPRD1 ag
O=C(Nc1ccncc1)Nc1cccc(C(F)(F)F)c1 | 10* | -12 | -53 | 4
c1ccc2c(c1)CCN(c1ncnc3c1[nH]c1ccccc13)C2 | 9 | -324 | -16 | 52*
CCc1nnc(SCC(=O)NC2CCCC2)nc1CC | 9.8* | 19 | -9 | -4
O=C1CNCc2[nH]c3ccccc3c2N1c1ccccc1 | -3 | 0 | 7 | 0
O=C(c1ccccc1)c1c2c(cc3sc4ccccc4[n+]13)-c1cccc3cccc-2c13 | 33* | -481 | -64 | 90*
O=C(Cc1coc2cc(O)ccc12)NNC(=O)c1ccc(Br)s1 | -6 | 6 | 14 | -1
